The values below come from PubChem BioAssay AID602247 (The Scripps Research Institute Molecular Screening Center, 2012).

The campaign covered roughly 360,000 compounds. About 80 (0.02%) were called active. The sample holds actives, similar compounds and a random draw of the others, so the mix is not that of the screen. A number with no mark means an inactive call.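 How the source made its calls: active means activation above the run cutoff, the mean activation of all test compounds plus 3 SD (cut at about 40% in these data); inactive means the rest.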

The nature of this experiment: nonselective calcium activators in parental CHO-K1 cells, primary screen, counter-screen for M1 PAM project, cell-based, Fluo-8 calcium fluorescence, full deck, 1536-well (AID 602247).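 Further: peak over basal fluorescence ratio in a 140 s read after ATP addition.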 The settings on record: parental CHO-K1, ATP EC20, Fluo-8 calcium fluorescence; at 3 µM; hits give high values; 0% at ATP EC20, 100% at ATP max.
For `COc1cccc(NC(=O)C(=O)c2cn(CC(=O)N3CCOCC3)c3ccccc23)c1`, the activation was -2.46%.

Take `O=C(NC12CC3CC(CC(C3)C1)C2)N1CCCC(CO)C1` (stereo unspecified): the activation is 11.3%.

As for `Cc1cccc(CC2(O)C(=O)Nc3ccccc32)n1` (stereo unspecified), the activation is 12.3%.

As for `COC(=O)c1cc(S(=O)(=O)NC2CCN(Cc3ccccc3)CC2)cn1C`, the activation was 3.07%.

For the compound `CSc1ncccc1C(=O)OCc1ccc(Br)cc1`, the activation was 17%.

For the compound `O=C(OC1CCOC1=O)c1ccc(-c2nc3ccccc3s2)s1` (stereo unspecified), the activation was 10.6%.

Turning to `CC(C)(C)c1ccc(/C=C2\Oc3c(ccc(O)c3CN3CCN(CCO)CC3)C2=O)cc1`, the activation was 4.37%.

With `CC(=O)Nc1ccc(NC(=O)C2CCCN2S(=O)(=O)c2cccc(C(F)(F)F)c2)cc1` (stereo unspecified), the activation is -6.05%.

As for `C/C(CCc1ccccc1)=N\NC(=O)c1ccc(CN2CCOCC2)cc1`, the activation is 10.1%.

Consider `CCOc1ccccc1N1CCN(C(=S)Nc2ccc(S(N)(=O)=O)cc2)CC1`, for which the activation was 17.3%.

Take `COc1ccc(NC(=O)NN2CCN(C)CC2)c(OC)c1`: the activation was 15.7%.

For the compound `O=C1c2ccncc2C(=O)N1C1CCCCC1`, the activation is 15.5%.

On to `CCn1c(SCC(=O)Nc2ccc(OC)c(OC)c2)nnc1-c1c[nH]c2ccccc12`, for which the activation was 22.7%.

As for `O=C(CSCc1ccccc1Cl)NNC(=O)c1ccccc1`, the activation was 2.85%.

For `COc1cc(CCC(=O)N2CCN(c3ccccc3Cl)CC2)cc(OC)c1OC`, the activation was 15.8%.

With `COc1cc(CNc2ncn[nH]2)ccc1OCc1ccccc1C`, the activation is -0.62%.

In the case of `CCCCN(C(=O)c1cccc(N2C(=O)c3ccccc3C2=O)c1)c1c(N)n(CCCC)c(=O)[nH]c1=O`, the activation was 11.7%.

`O[C@H]1CN(Cc2cccs2)[C@@H](c2ccc(Cl)cc2)C[C@@H]1n1cc(C2CC2)nn1`: the activation is 1.81%.

As to `O=C(CN1C(=O)NC2(CCCC2)C1=O)Nc1cc(C(F)(F)F)ccc1N1CCOCC1`, the activation was -14.5%.

In the case of `CN1CCN(c2cc(=O)n(-c3ccc(Cl)cc3)c(=O)[nH]2)CC1`, the activation is 1.64%.

Turning to `Cc1ccc(NC(=O)CN(C)C(=O)c2ccc(Br)o2)cc1`, the activation is -2.97%.

With `COc1cccc(CN2CCC(C(=O)NC(c3ccc4c(c3)OCO4)c3ccccn3)CC2)c1` (stereo unspecified), the activation was 12.4%.

For the compound `COCCNC(=O)CSc1nc2c(n1-c1ccccc1)CCCC2`, the activation is 10.3%.

Consider `O=c1[nH]c(CCl)nc2cc(-c3ccc(Cl)cc3)sc12`, for which the activation was 13%.

With `Nc1nc(O)c(CC(=O)O)s1`, the activation was 1.33%.

As for `CC1(C)CC2CC(C)(CN2c2ncnc3ccc(Br)cc23)C1` (stereo unspecified), the activation is 17.9%.

Consider `C=CCOc1ccccc1NC(=O)CN1C(=O)CNC1=O`, for which the activation was 13.6%.

With `NC1=NC(=O)C2(COC(c3ccccc3Cl)OC2)S1` (stereo unspecified), the activation is 19%.

With `Fc1cccc(Cc2noc(CN3CCN(c4cnccn4)CC3)n2)c1`, the activation was 10.6%.

On to `COc1ccc(O)c(C=Nc2cc(C)on2)c1`, for which the activation is 1.78%.

`CCOc1cc(/C=N/NC(=O)c2cc(-c3ccccc3)nc3ccccc23)ccc1O`: the activation is 40.7% (active).

Take `CSc1ccccc1C(=O)OCC(=O)N1CCN(C(C)=O)CC1`: the activation was 15.7%.

Consider `COc1ccc(C)cc1N(CC(=O)N1CCCC1)S(=O)(=O)c1ccccc1`, for which the activation was 9.46%.

`Cc1ccc(C(C)C)c(OCCSc2nc3ccccc3n2CC(=O)O)c1`: the activation was 1.93%.

Turning to `NC(=O)C1(Nc2ccc(-c3ccccc3)cc2)CCCC1`, the activation is 0.81%.

`Cc1ccc(-c2nnc(Nc3ccc(C(=O)N(C)C)cc3)c3ccccc23)cc1S(N)(=O)=O`: the activation was -6.44%.

For the compound `O=C(NC1CC2CCCC(C1)N2C(=O)N1CCCCC1)C1CCCCC1` (stereo unspecified), the activation was 7.85%.

Regarding `CCOc1ccc(C(=O)Nc2ccc(S(=O)(=O)NCC3CCCO3)cc2)cc1OCC` (stereo unspecified), the activation was -16.7%.

Regarding `COCCNC(=O)C1CCN(C(=O)C2CC(=O)N(c3ccc(C)cc3)C2)CC1` (stereo unspecified), the activation is 7.97%.

In the case of `O=C1c2cccc3cccc(c23)C(=O)N1c1cccc(O)c1`, the activation is 12.7%.

For the compound `CCN(CC)Cc1cc(C(C)=O)ccc1O`, the activation is -6.07%.

Consider `OCC(O)C1OCOC(C(O)CO)C1O` (stereo unspecified), for which the activation was -2.45%.

`CC(C)C[C@@H]1COc2cc(N3CCC[C@@H]3CO)ccc2S(=O)(=O)N1`: the activation was 4.5%.

As to `C/C(=N\NC(=O)COc1ccc(C)cc1[N+](=O)[O-])c1ccc2c(c1)OCCO2`, the activation was 4.27%.

With `OC1CCCN(c2ncnc3c2nnn3Cc2c(F)cccc2Cl)C1` (stereo unspecified), the activation is 20.4%.

Take `C[C@H]([C@@H](O)[C@@H](O)[C@@H](C)C(C)(C)C)[C@H]1CC[C@H]2C3CC[C@H]4C[C@H](OS(=O)(=O)O)[C@@H](OS(=O)(=O)O)C[C@]4(C)[C@H]3CC[C@]12C` (stereo partly specified): the activation was 46.3% (active).

As for `NC(=O)C1CCN(Cc2nc3c(Br)cc(Br)cc3c(=O)[nH]2)CC1`, the activation is 8.89%.

Consider `Cc1ccc2nc(NC(=O)C3CSC4(C)CCC(=O)N34)sc2c1` (stereo unspecified), for which the activation was -12.5%.

As for `COc1cc(C(=O)OC(C)C(=O)NCC2CCCCC2)cc(NC(=O)c2ccco2)c1OC` (stereo unspecified), the activation is 7.38%.

In the case of `CC(C)CC(=O)c1c[nH]c(C(=O)NCc2ccccc2)c1`, the activation was 0.92%.

Take `CCOC(=O)c1ccc(N2C(=O)CC(Sc3nc(O)c(CC)c(=O)[nH]3)C2=O)cc1` (stereo unspecified): the activation was 11.8%.

`COCCCNS(=O)(=O)c1cccc(S(=O)(=O)c2cccc(S(=O)(=O)NCCCOC)c2)c1`: the activation is -13.2%.

As for `CCCC(C(=O)NC1CCCC1)N(C(=O)Cn1nnc(-c2ccc(C)o2)n1)c1cccc(O)c1` (stereo unspecified), the activation is 13.1%.

Regarding `CC(CC(=O)N1CCN(S(=O)(=O)c2ccccc2)CC1)n1cncn1` (stereo unspecified), the activation was 23.5%.

`Cc1ccc(NC(=O)NC(=O)N(C2CCCCC2)S(=O)(=O)c2ccccc2)cc1`: the activation is 15.3%.

Consider `CC(C)NC(=O)NC(=O)CSc1nnc(-c2ccccc2F)n1N`, for which the activation was 30%.
